A549 tox-1: Nrf2 qHTS screen for inhibitors: counterscreen for cytotoxicity; A549 ARE-Fluc cells, CellTiter-Fluor viability, 18-24 h; Potency, µM (top dose mostly 46 µM), inactives show at the highest dose activity change, negative = cytotoxicity, usual class: inhibitors; actives 0.16% (n = 390,000); further: potency means the concentration at half of the fitted maximal effect; on the % scale 0 is the no-effect control and ±100 the full control effect
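A549 ARE-Fluc cells in 5% FBS OPTI-MEM, 5000 cells/well, rested 2 h then exposed to compounds in concentration-response for 18-24 h at 37 °C. Viability by CellTiter-Fluor fluorescence (Ex 405/Em 525) after 30 min; luciferase luminescence (BugLite, 15 min, RT) read afterwards.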
Nrf2 ARE act: qHTS of Nrf2 Activators. AREc32 ARE-luciferase reporter (MCF7-derived line), luminescence, 24 h. Potency, µM (series often up to 46.1 µM), inactives show at the top dose activation, usual class: activators. actives 0.31% (n = 410,000). AID 624171, 2012; further: potency means the concentration at half of the fitted maximal effect; % of control where 0% means no effect; nearly all actives have a fitted effect of over 65% in size
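For detection, Steady-Glo was added and plates sat 30 min at RT; before that, AREc32_Fluc cells grown overnight in OPTI-MEM/5% FBS had been treated with 23 nL compound for 24 hr at 37 deg C.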
Nrf2 block: Nrf2 qHTS screen for inhibitors; A549 ARE-Fluc reporter, luciferase luminescence, 18-24 h; Potency, µM (series often up to 46 µM), inactives show at the highest dose activity change, negative = inhibition, usual class: inhibitors; actives 2.1% (n = 360,000); AID 504444, 2011; further: potency means the concentration at half of the fitted maximal effect; on the % scale 0 is the no-effect control and ±100 the full control effect; nearly all actives have a fitted effect of over 60% in size
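Reporter: ARE-Fluc in A549. Exposure: 18-24 h, 37 °C, 5% CO2, 5% FBS OPTI-MEM. Readouts: fluorescent cytotoxicity (CellTiter-Fluor), then luminescent Nrf2 signal after BugLite.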
IL-2 act: qHTS of IL-2 Activators. IL-2 activation reporter assay, cell-based qHTS; stimulated with anti-CD3/CD4/CD28 beads; in transgenic mouse T cells. activation, % (series mostly up to about 46 µM). actives 0.065% (n = 360,000). AID 652025, 2013; in the data active means activation above about 50%; inconclusive means mostly about 30% to 49%; further: 0% is about no effect
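EGFP and DsRed fluorescence is measured by plate cytometry in unstimulated transgenic mouse T cells exposed to compound for 60 minutes, then stimulated 18 hours at 37 degrees C with anti-CD3/anti-CD4 beads plus anti-CD28.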
FLuc enzyme inh: Nrf2 qHTS screen for inhibitors: Purified Fluc Biochemical Counterscreen for Hit Validation | shares compounds with Nrf2 block | purified firefly luciferase, luminescence inhibition | Potency, µM (highest dose often 57.5 µM), for the others: at the top dose activity change, negative = inhibition, hits mostly inhibitors | actives 4% (n = 1,400); further: potency means the concentration at half of the fitted maximal effect; on the % scale 0 is the no-effect control and ±100 the full control effect; nearly all actives have a fitted effect of over 65% in size
Target sequence (P08659 whole entry, looked up): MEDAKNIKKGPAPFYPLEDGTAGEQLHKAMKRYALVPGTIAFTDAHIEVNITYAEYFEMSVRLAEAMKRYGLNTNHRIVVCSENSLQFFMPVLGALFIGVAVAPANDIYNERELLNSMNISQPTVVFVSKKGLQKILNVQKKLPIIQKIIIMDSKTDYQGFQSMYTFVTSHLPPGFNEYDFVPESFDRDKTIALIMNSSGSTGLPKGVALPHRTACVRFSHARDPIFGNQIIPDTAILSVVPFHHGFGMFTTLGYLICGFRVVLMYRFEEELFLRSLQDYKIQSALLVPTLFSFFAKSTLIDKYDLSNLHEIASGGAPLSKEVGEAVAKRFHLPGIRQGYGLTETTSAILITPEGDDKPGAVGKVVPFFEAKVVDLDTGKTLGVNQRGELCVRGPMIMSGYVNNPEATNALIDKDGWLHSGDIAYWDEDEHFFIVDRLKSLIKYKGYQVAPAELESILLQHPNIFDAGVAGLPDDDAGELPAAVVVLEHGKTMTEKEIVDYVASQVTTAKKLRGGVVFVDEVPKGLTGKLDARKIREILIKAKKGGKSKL
A549 tox-2: Nrf2 qHTS screen for inhibitors: A549 ARE-Fluc Cytotoxicity Counterscreen for Hit Validation; shares compounds with Nrf2 block; actives 2% (n = 1,400); Potency, µM (doses to about 46.1 µM), for the others: top-dose activity change, negative = cytotoxicity, usual class: inhibitors; AID 720523, 2013; A549 ARE-Fluc cells, cytotoxicity counterscreen;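 further: potency means the concentration at half of the fitted maximal effect; cells exposed to compounds for 18 to 24 hours; on the % scale 0 is the no-effect control and ±100 the full control effect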
ARE-Fluc inh: Nrf2 qHTS screen for inhibitors: Nrf2 A549 ARE-Fluc Confirmation Assay for Hit Validation | shares compounds with Nrf2 block | A549 ARE-firefly luciferase reporter, luminescence | Potency, µM (series often up to 46.1 µM), without a hit: at the top dose activity change, negative = inhibition, hits mostly inhibitors | actives 74% (n = 1,400) | AID 720524, 2013; further: potency means the concentration at half of the fitted maximal effect; on the % scale 0 is the no-effect control and ±100 the full control effect; nearly all actives have a fitted effect of over 65% in size
* marks the source's active call; other numbers are inactive results; ? = inconclusive; . = not tested or not shown; [ ] = dose if it differs, or a comment. A selection: hits, their analogues and other compounds. The true share with any hit is near 2.3%. Unless noted, the call rests on the fitted dose curve; in most records, active means well fitted curve in the direction sought with a large enough effect; inconclusive means small, poorly fitted or top-dose-only effect, or another doubt; inactive means no such curve, though single readings can be large; an effect the other way counts as inactive or inconclusive.

SMILES | A549 tox-1 | Nrf2 ARE act | Nrf2 block | IL-2 act | FLuc enzyme inh | A549 tox-2 | ARE-Fluc inh
CCCc1cc(C(=O)O)c2ccccc2n1 | 6% | 0% | . | -1 | . | . | .
COc1ccc(Br)cc1CN(C)C(=O)c1ccncc1 | 2% | 0% | 1% | -1 | . | . | .
O=C1CCc2cc(S(=O)(=O)Nc3cccc(F)c3)ccc2N1 | 0% | . | ? | . | . | . | .
CC(=O)OCC(=O)C1(O)CCC2C3CCC4=CC(=O)C=CC4(C)C3(F)C(O)CC21C (stereo not given) | -5% | 0% | 0.01µM* | -5 | 1% | -2% | 0.013µM*
CC(C)(C)c1ccc(-c2noc(CCC(=O)NCc3ccco3)n2)cc1 | 12µM* | 6% | 0.018µM* | -1 | 1.2µM* | -6% | 0.82µM*
COc1ccccc1NC(=O)C1=C(C)Nc2nc(-c3ccco3)nn2C1c1ccccc1F (stereo not given) | 1% | 26% | ? | . | . | . | .
S=C(NCCN1CCOCC1)N1CCN(c2cccc(Cl)c2)CC1 | -12% | 2% | ? | 1 | . | . | .
Nc1cc[n+](CC(=O)c2ccccc2)cc1 | -11% | 0% | 8.2µM* | 1 | 3% | -13% | ?
O=C(O)Cc1nnc(-c2cc3ccccc3[nH]2)s1 | -1% | . | ? | . | . | . | .
CCOC(=O)c1[nH]c(C)c(CCC(=O)Nc2ccccc2OCC)c1C | -1% | -1% | . | . | . | . | .
CC1C(=O)OC(c2ccc(Cl)cc2)C(C)(C)C1=O (stereo not given) | -1% | 0% | -6% | 1 | . | . | .
O=C(O)CSc1cc(NS(=O)(=O)c2ccc(Br)cc2)c2ccccc2c1O | -16% | 0% | 2.3µM* | -3 | 12µM* | -4% | -8%
Cc1ccc(S(=O)(=O)N(C)Cc2ccc(C(=O)N/N=C/c3ccc(OC(F)F)cc3OC(F)F)cc2)cc1 | -2% | 3% | 9.2µM* | 1 | 2% | -7% | 4.6µM*
COc1cc(OC)c(N(C)C(=O)Cn2ncc3c(=O)oc4ccccc4c32)cc1Cl | 9% | 0% | 1% | . | . | . | .
Cc1cc(C)nc(Nc2n[nH]c(C)n2)n1 | 2% | 0% | 5.8µM* | -1 | -2% | 2% | -2%
O=C(CNc1cccc2ccccc12)N/N=C/c1ccc[nH]1 | -8% | 4% | 3.7µM* | 0 | ? | -18% | 2.9µM*
FC(F)(F)c1cccc(N2CCN(c3ncnc4c3nc3n4CCCC3)CC2)c1 | 0% | -3% | 1.6µM* | . | 2% | -11% | 2.1µM*
O=C(Nc1ccc(N2CCCC2)c(Cl)c1)c1ccco1 | 2% | 0% | ? | -1 | . | . | .
Cc1ccc(S(=O)(=O)N2CCN(C(=O)C3CCN(c4ncnc5sc(C)c(C)c45)CC3)CC2)c(C)c1 | -10% | 0% | 8.2µM* | -1 | 3% | -14% | 12µM*
CCOc1ccc(C(=O)CC(C(=O)O)N2CCN(Cc3ccccc3)CC2)cc1 (stereo not given) | 2% | ? | -2% | -1 | . | . | .
O=C(NN=C(c1ccccc1)c1ccccn1)c1ccccc1 | ? | ? | 5.2µM* | -1 | -25% | 6.5µM* | .
O=C(NNc1ccnc2cc(Cl)ccc12)C1CCCCC1 | -17% | 1% | 3.3µM* | 5 | ? | -13% | 2.6µM*
COc1cc(OC)c(NC(=O)CC(C)S(=O)(=O)c2ccc3c(c2)NC(=O)CO3)cc1Cl (stereo not given) | -4% | 4% | -11% | . | . | . | .
CCc1nn(CC(=O)NCCCOC)c(=O)c2cc3occc3n12 | -6% | 0% | 19% | . | . | . | .
Cc1ccc(CNC(=O)C(=O)NCC(c2cccs2)S(=O)(=O)c2ccccc2)cc1 (stereo not given) | -3% | -1% | . | . | . | . | .
SMILES | A549 tox-1 | Nrf2 ARE act | Nrf2 block | IL-2 act | FLuc enzyme inh | A549 tox-2 | ARE-Fluc inh
COc1ccc(Cn2cccc(NC(=O)Nc3cccc(C#N)c3)c2=O)cc1 | -10% | 3% | 5.2µM* | -2 | -17% | 5% | ?
COCc1cc(C)nc2sc3c(c12)NC(c1ccc(O)cc1)N(c1ccc(C)cc1)C3=O (stereo not given) | ? | -2% | ? | . | . | . | .
Cc1onc(-c2c(F)cccc2Cl)c1C(=O)Nc1nnc(C(F)(F)F)s1 | ? | 5% | 1.5µM* | -2 | -2% | -9% | 0.12µM*
CCc1ccc(S(=O)(=O)N(C(=O)c2ccncc2)c2ccc3oc(C)c(C(=O)OC)c3c2)cc1 | -13% | 0% | 6.5µM* | . | -8% | -13% | 10µM*
Cc1cc(NC(=O)c2cc(Cl)ccc2Cl)ccc1-c1cc2ccccc2oc1=O | -5% | -1% | ? | . | -4% | 3% | 5%
CC(C)CC[n+]1ccccc1/C=C/c1ccc(N(C)C)cc1 | ? | 3% | 7.3µM* | 20 | 2% | ? | 5.8µM*
C=CCn1c(SCC(=O)N(C)C)nc2sc3c(c2c1=O)CCC3 | -1% | 2% | -11% | 0 | . | . | .
O=C1N/C(=N\N=C\c2cccs2)SC1Cc1cccc(Cl)c1 (stereo not given) | 1% | 1% | -5% | -3 | . | . | .
Cc1ccc(C[n+]2ccccc2)cc1 | -9% | 0% | 5.2µM* | 0 | 1% | -1% | 21µM*
CC1CCCCC1NS(=O)(=O)c1ccc(S(=O)(=O)NCc2ccncc2)cc1 (stereo not given) | -14% | -1% | 2.3µM* | -1 | 1% | -11% | 3.7µM*
CC[n+]1c(/C=C2\Sc3ccccc3N2C)ccc2cccc(C)c21 | ? | -1% | 3.7µM* | 160* | -14% | 6.5µM* | 2.6µM*
CC(C)n1c(CN(C)Cc2ccccc2)nc2c1c(=O)n(C)c(=O)n2C | -17% | 0% | 0.46µM* | 0 | 2% | -3% | 4.1µM*
Cc1ccc(NC(=O)C2CSC3(C)CCC(=O)N23)cc1S(=O)(=O)N1CCOCC1 (stereo not given) | 2% | -1% | -8% | 2 | . | . | .
CCc1ccc(OC(C)c2nc(-c3ccc(-n4cccc4)cc3)no2)cc1 (stereo not given) | 9% | 0% | 8.2µM* | . | 1% | 3% | 8.2µM*
COc1cccc(Sc2nc(N(C)C)ncc2S(=O)(=O)c2ccc(Cl)cc2)c1 | -2% | . | -18% | . | . | . | .
C[n+]1ccccc1/C=C/c1c(F)cccc1F | ? | -1% | 2.6µM* | -4 | 1% | -30% | 2.1µM*
O=S(=O)(c1ccc2c(c1)OCCO2)N1CCN(S(=O)(=O)c2cc(F)c(F)cc2F)CC1 | -2% | . | -18% | . | . | . | .
COc1ccc(C2Nc3ccccc3C(=O)N2Cc2ccc(C(F)(F)F)cc2)cc1COc1ccc(NC(C)=O)cc1 (stereo not given) | 7% | . | ? | . | . | . | .
COc1ccc(C(=O)NCc2c(C)nn(Cc3ccccc3)c2C)cc1S(=O)(=O)N1CCOCC1 | -15% | -1% | -27% | 0 | . | . | .

Source: PubChem (National Center for Advancing Translational Sciences (NCATS))
